Experimental data published in PubChem BioAssay AID1159580 (chemical genetic matrix, 2015).
Screen size: about 5,500 compounds; about 2,000 (36%) were called active. Another 18% or so got no clear call; they are omitted. Cut-off read from the data, not from the text of the source: active = normalized growth mostly below about 0.91 (no sharp cut-off); inconclusive = no clear call, values can overlap the other calls; inactive = mostly above about 0.92. Some of the results follow.

Test: chemical genetic growth profiling, strain panel (AID 1159580);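 note: tested at 20 µM; growth read once vehicle control cultures reached saturation at 30 °C; 1 = growth at the plate median or of vehicle wells; lower values mean less growth of the strain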
Conditions: S. cerevisiae deletion strains, growth OD

Measured: normalized growth

Clc1ccc(Cn2c(CN3CCCC3)nc3ccccc32)cc1
inactive: locus YAL040C, strain CLN3, active compounds read low 1.01 | locus YCL061C, strain MRC1 (second series), active compounds read low 0.996 | locus YDR150W, strain NUM1, active compounds read low 0.996 | locus YDR363W, strain ESC2, active compounds read low 0.999 | locus YER002W, strain NOP16, active compounds read low 1.01 | locus YNL128W, strain TEP1, active compounds read low 1.04 | locus YNL175C, strain NOP13, active compounds read low 1.02 | locus YNL197C, strain WHI3, active compounds read low 1.04 | locus YNL224C, strain SQS1, active compounds read low 1.02 | locus YNL322C, strain KRE1, active compounds read low 0.989 | locus YOR083W, strain WHI5 (second series), active compounds read low 1.02 | locus YPL055C, strain LGE1, active compounds read low 0.932
